# Test results as given in PubChem BioAssay AID504558 (Broad Institute, 2011).
# About 2,400 (0.69%) of roughly 350,000 compounds were called active. This is one part of a sample in which actives are shown more often than they occur. No stated cut-off is given here; in the data, active means inhibition above about 41%; inconclusive means no clear call, values can overlap the other calls; inactive means below that.
# Test: EBV LMP1-driven NF-kappaB luciferase reporter inhibitors, primary screen, cell-based, luminescence, single point (AID 504558);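 further: 0% = neutral control wells and 100% = reference inhibitor control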
# Settings: LMP1-induced NF-kappaB luciferase reporter cells, at 12.5 µM, stronger effect = higher value
row,SMILES,inhibition
1,Nc1ccc(C(=O)Nc2ccccc2N)cc1,43.3% (active)
2,Cc1onc(-c2ccccc2)c1-c1nnc(COC(=O)c2ccc(N(C)C)cc2)o1,16.7% (inactive)
3,CCN(CC)C(=O)C1=C(C)N(Cc2ccccc2)C(=O)C(CC(=O)NC(c2ccccc2)c2ccccc2)C1 (stereo unspecified),2.92% (inactive)
4,CC1=C(C(=O)N2CCOCC2)CC(CC(=O)NCc2cccc3ccccc23)C(=O)N1CCC1=CCCCC1 (stereo unspecified),-1.54% (inactive)
5,CN(C)CCN(C(=O)C1CCCCC1)c1nc2cc3c(cc2s1)OCO3,0.636% (inactive)
6,COc1ccc(C(=O)Nc2cc(C)c(NC(=O)c3ccccc3OC)cn2)cc1,40.6% (active)
7,CNC(=O)c1ccc(CN(C)C(=O)c2cc(C3CC3)nc3c2cnn3C(C)C)cc1,-3.68% (inactive)
8,CC1(C)CN(Cc2cccnc2)C(=O)[C@H]1CC(=O)Nc1ccc(Br)cc1,-4.33% (inactive)
9,O=C(CCN1CCN(C/C=C/c2ccccc2)CC1)Nc1ccccc1Cl,5.35% (inactive)
10,O=C(Cc1ccc([N+](=O)[O-])cc1)NCCS(=O)(=O)N1CCN(c2ccccc2)CC1,-3.09% (inactive)
11,CC(C)OCC(O)CN1CCN(C(c2ccccc2)c2ccccc2)CC1 (stereo unspecified),-3.08% (inactive)
12,O=C(OCc1ccccc1)N1CCC2CC1c1ccc(-c3ccc4c(c3)OCO4)cc12 (stereo unspecified),-5.51% (inactive)
13,CCN(CC)C(=O)C1=C(C)N(Cc2ccc(OC)cc2)C(=O)C(CC(=O)NCc2ccco2)C1 (stereo unspecified),-5.75% (inactive)
14,CC1C(=O)N(Cc2cn(Cc3ccco3)nn2)CCS(=O)(=O)N1Cc1ccc(-c2cccc(CO)c2)cc1 (stereo unspecified),4.76% (inactive)
15,O=C1c2ccccc2-c2ccccc2NC1O (stereo unspecified),5.68% (inactive)
16,CN(C)CCCN(C(=O)c1ccc(S(=O)(=O)N2CCCc3ccccc32)cc1)c1nc2ccc(F)cc2s1,-4.71% (inactive)
17,NC(=O)C1(Nc2ccc(-c3ccccc3)cc2)CCCC1,0.238% (inactive)
18,O=C(OC12CC3CC(CC(C3)C1)C2)c1ccc(NCc2cc(O)ccc2O)cc1,44.1% (active)
19,O=C(C[C@H]1C[C@H]2c3cc(NS(=O)(=O)c4ccc(F)cc4)ccc3O[C@H]2[C@H](CO)O1)NCc1cc(F)ccc1F,4.21% (inactive)

row,SMILES,inhibition
1,Cc1ccsc1C(=O)OCC(=O)Nc1cccc(F)c1,-4.47% (inactive)
2,COC(=O)c1[nH]c2ccccc2c1NC(=O)CN1CCCc2ccccc21,-17.6% (inactive)
3,N=C1C(c2nc3ccccc3s2)=C(O)CN1NC(=O)c1ccc([N+](=O)[O-])cc1,-6.15% (inactive)
4,CSc1nnc2ccc(-c3ccc(C)cc3)nn12,2.32% (inactive)
5,COC(=O)CCNc1ccc2c(c1)OCCO2,45.2% (active)
6,C/C(COc1ccccc1)=N\NC(=O)c1nnn(-c2nonc2N)c1-c1ccc(C)cc1,4.25% (inactive)
7,CC(=O)Nc1c(-c2ccc(C)cc2)nc2ccc(Cl)cn12,6.02% (inactive)
8,CSc1cc(C)[nH]c(=O)n1,-0.805% (inactive)
9,Cc1cccc(-n2ncc3c(=O)[nH]c(SCC(=O)Nc4cc(C)on4)nc32)c1,-3.93% (inactive)
10,CNC(=O)C[C@H]1C(=O)N(Cc2ccccc2)C[C@@H]1CSC,-2.82% (inactive)
11,Cc1cc2ccccc2n1CCC(=O)O,2.51% (inactive)
12,COc1ccc(-c2cc3ncccc3cn2)cc1,-15.8% (inactive)
13,CNS(=O)(=O)c1ccc2c(c1)[nH]c(=S)n2C,8.35% (inactive)
14,Cc1cccc(C)c1NC(=O)CNC(=O)c1ccc(N2CCOCC2)c([N+](=O)[O-])c1,-0.676% (inactive)
15,Cc1ccccc1C(=O)NC(=S)Nc1ccc(N2CCN(C(=O)c3ccccc3)CC2)cc1,43.1% (active)
16,O[C@H]1CN(Cc2cccs2)[C@@H](c2ccc(Cl)cc2)C[C@@H]1n1cc(C2CC2)nn1,-3.9% (inactive)
17,COC(=O)Cc1[nH]n(-c2nc3ccccc3s2)c(=O)c1C(C)=Nc1ccc(OC)cc1,59.5% (active)
18,Cc1ccc(-c2cc(C(=O)NCc3cn(C)nc3C)c3cc(Br)ccc3n2)cc1,-3.18% (inactive)
19,COc1ccccc1NC(=O)C(CC(=O)O)Cc1cc(C)cc(C)c1 (stereo unspecified),-13.3% (inactive)

row,SMILES,inhibition
1,CC(C)(C)N(Cc1ccccc1)C(=O)c1ccncc1,11.5% (inactive)
2,Cc1ccccc1C(=O)NC(=S)NC1CC1,2.37% (inactive)
3,Fc1ccc2[nH]c3c(N4CCSCC4)ncnc3c2c1,53.7% (active)
4,CC(C)c1cc(C(=O)NC2CCCCCC2)c2ccccc2n1,-2.77% (inactive)
5,COCCCN1C(=O)C(CC(=O)NCc2cccs2)CC(C(=O)N2CCOCC2)=C1C (stereo unspecified),-3.59% (inactive)
6,S=C(NN=Cc1ccccn1)Nc1ccccn1,76.3% (active)
7,CC1=C(C(=O)N2CCOCC2)CC(CC(=O)NCc2ccco2)C(=O)N1Cc1ccc(F)cc1 (stereo unspecified),3.55% (inactive)
8,CCOC(=O)c1c(C)[nH]c(C)c1C(=O)COC(=O)/C=C/c1cccc([N+](=O)[O-])c1,7.29% (inactive)
9,CC1=C(C(=O)N(C)C)CC(CC(=O)NCCc2ccccn2)C(=O)N1CCC1=CCCCC1 (stereo unspecified),1.75% (inactive)
10,Cc1ccc(S(=O)(=O)/N=C2\C=C(NS(=O)(=O)c3ccc(C)cc3)C(=O)c3ccccc32)cc1,-0.482% (inactive)
11,O=C(COC(=O)c1ccc(S(=O)(=O)N2CCCCCC2)cc1)Nc1ccccc1C(F)(F)F,-10.6% (inactive)
12,COc1cnc(-c2ccccn2)nc1Oc1ccc(C(C)(C)C)cc1,-4.07% (inactive)
13,COc1ccc(NC(=O)CN2C(=O)NC(C)(c3ccccc3)C2=O)cn1 (stereo unspecified),4.57% (inactive)
14,Oc1ccccc1N1CCN(C(=S)NCc2ccccc2)CC1,0.986% (inactive)
15,Cc1cc(=O)cc(C)[nH]1,-6.47% (inactive)
16,COc1ccc(-c2csc(Nc3cccc(C)n3)n2)cc1OC,56.6% (active)
17,Clc1ccc2nc(-c3ccccc3)nc(C(Cl)Cl)c2c1,86.7% (active)
18,O=C(C1CC1)N1N=C(c2ccc(Br)cc2)CC1(O)C(F)(F)F (stereo unspecified),48.3% (active)
